High-throughput results from PubChem.
The full list was thinned out, with hits kept by preference.
Pf Dd2 inh – qHTS Primary assay for Inhibitors of Plasmodium falciparum Dd2 growth in vitro | P. falciparum Dd2 growth, SYBR Green, 72 h | Potency, µM (series often up to 28.9 µM), for the others: at the top dose activity, negative = inhibition, usual class: inhibitors | hit rate 4.3% among 120,000; active = well fitted inhibition curve with a large enough effect;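 also: plate controls were DMSO vehicle for no effect and reference drug for full effect; nearly all actives have a fitted effect of over 65% in size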
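Infected erythrocytes (Dd2, 0.3% parasitemia, 2.5% hematocrit final) are added to compound in RPMI-1640/Albumax II medium, grown 72 h at 37C in low oxygen, then lysed with saponin/Triton-X containing SYBR Green and read by fluorescence.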
An asterisk follows results filed as active; i = inactive; [ ] = remark or other dose. Potency is read from the fitted curve at half-maximal effect.

SMILES	Pf Dd2 inh
CC1=C[C@@H](CN)[C@H](C(C)C)C[C@H]1Cc1nc2ccc(Cl)cc2[nH]1	11.2µM*
O=C1NCc2ccccc2CC12CCCN(CC1CC=CCC1)C2 (stereo not given)	-11.0%
CCN1CCC(N2CCOC3(COCCN(C(=O)c4ccccc4C)C3)C2)CC1 (stereo not given)	3.8%
Cc1nc2ncnn2c(C)c1CCC(=O)N1CCN(c2ccc(F)cc2)CC1	4.7%
CN1CCN(C(=O)Cc2c[nH]c3ncc(-c4ccc(F)c(Cl)c4)cc23)CC1	11.2µM*
CC(=O)Nc1cccc(-c2cnc3n[nH]c(-c4sccc4C)c3n2)c1	i
CN(CC1CCOCC1)C(=O)Nc1ccccc1F	3.9%
COc1cccc(CN2CCCC(O)(CN3CCC4(CC3)OCCO4)C2=O)c1 (stereo not given)	i
O=C(N[C@@H]1CN(Cc2cc(F)cc(F)c2)C[C@H]1CO)c1ccccc1	10µM*
CC1=C(C(=O)OC(C)C)C(c2ccc(C)cc2)N2C(CC(=O)N(C)Cc3ccco3)=CSC2=N1 (stereo not given)	-2.0%
CC(=O)N1CCN(c2nc3c(s2)CC(C(=O)NCCC2CCN(C)CC2)CC3)CC1 (stereo not given)	-6.2%
COc1ccc(OC)c(CCNc2ncnc3onc(-c4ccc(Cl)cc4)c23)c1	11.2µM*
COc1ccc(C(=O)N2CCn3c(nnc3-c3ccccc3)C2)cc1	i
O=C(COc1ccccc1)N1CCCC(Nc2ccc(F)cc2)C1 (stereo not given)	-6.6%
Cc1ccc(C(=O)N2CCN(C(=O)c3nnn4c3COC(c3ccc(Cl)cc3)C4)CC2)s1 (stereo not given)	2.82µM*
CC1=C(C(=O)Nc2ccccc2)C(c2ccc(F)cc2)n2nc(SCc3cc(C)ccc3C)nc2N1 (stereo not given)	115.1%
CN(C)CCNC(=O)C1CCN(Cc2cc3ccccc3n2Cc2ccccc2)CC1	6.31µM*
Cc1ccc(CNC(=O)c2ccc3c(c2)N(Cc2cccc(Cl)c2)C(=O)CS3)cc1	i
CCN(CC)Cc1cnc2c(C(=O)NC[C@@H](C)O)cnn2c1	11.0%
COc1ccccc1CN1C(=O)O[C@@H]2CN(c3nc(C)cc(C)n3)C[C@@H]21	-3.2%
Cc1ccccc1[C@H]1C[C@@H](O)[C@@H](O)[C@@H]1NC(=O)c1cncnc1	2.4%[44.1 µM]
COc1ccc(-c2cc(N3CCCC(NC(=O)c4cnccn4)C3)n[nH]2)cc1 (stereo not given)	-5.6%
O=C(O)c1ccc2c(c1)N(Cc1ccc(F)cc1Cl)C(=O)c1ccccc1S2	i
Cc1ccc(-n2c(C3CCN(C(=O)Cc4ccccc4Cl)CC3)n[nH]c2=O)cc1	-16.9%
C#C[C@H]1CN2CC[C@H]1C[C@@H]2CNS(=O)(=O)CCC	i
SMILES	Pf Dd2 inh
CCCCNC(=O)CN1C(=O)CSc2ccc(S(=O)(=O)N3CCC(C)CC3)cc21	-0.4%
CCN1C(=O)C(O)(c2c(C)[nH]c3ccccc23)c2ccccc21 (stereo not given)	9.5%
COc1cc(C(=O)Nc2ccc(Cl)c(-c3nc4ncccc4o3)c2)cc(OC)c1OC	-4.7%
COC[C@@H]1CN(c2cnccn2)C[C@H]1C(=O)NCC1CC1	-2.7%
COc1ccc(CC(=O)NCC(c2ccc(Cl)cc2)N2CCOCC2)cc1 (stereo not given)	48.6%[0.594 µM]
COCCCNC(=O)c1sc2nc(C)c(C(=O)Nc3ccc(Cl)cc3)c(-c3ccc(Br)cc3)c2c1N	-8.8%
Cc1cc(Nc2cccc(Cl)c2)nc2ccc(NC(=O)Cc3ccc(Cl)cc3)cc12	-23.7%
CCN1c2cc(C(=O)Nc3ccc(F)c(F)c3)ccc2C(=O)N2CCCCC21 (stereo not given)	-2.8%
CCn1cc(CN2C[C@@H](COc3ccccc3)[C@H](C(N)=O)C2)cn1	-12.8%
COc1ccccc1CNC(=O)c1ccc(-c2nc(CN3CCc4ccccc43)c(C)o2)cc1	10µM*
O=C(CCc1ccccc1)N1CC2CC(C1)[C@H]1CCCC(=O)N1C2 (stereo not given in full)	-1.0%
CC(=O)Nc1ccc(OCC(=O)N(C)Cc2ccccc2)nc1	30.0%
Cc1ccccc1Cn1c(CN2CCC(C(=O)NCc3ccc(Cl)cc3)CC2)cc2ccccc21	14.6%
Cc1nc(-c2cccs2)cc([C@H]2CN3CC[C@H]2C[C@@H]3COC(=O)Nc2cccc(C(F)(F)F)c2)n1	7.94µM*
COc1ccc(CCNc2ncnc3c2c(-c2ccccc2)cn3-c2ccc(Cl)cc2)cc1OC	i
COCCN1CC(C(=O)NCCOc2ccccc2)CCC1=O (stereo not given)	-7.1%
N#Cc1cccc(CN2CCc3ncc(C(=O)NCCOc4ccccc4)n3CC2)c1	-1.2%[44.1 µM]
CCCCOC(=O)c1ccc(NC(=O)c2sc3nc(C)cc(C)c3c2N)cc1	-13.8%
COC(=O)c1ccc2c(c1)N(Cc1cc(C)ccc1C)C(=O)c1ccccc1S2	i
Cc1ccc(-c2nn(-c3cccc(F)c3)cc2CN(C)CCO)o1	7.94µM*
COc1ccc(-c2cc3nc(C)c(CCC(=O)N4CCN(c5ccc(F)cc5)CC4)c(C)n3n2)c(OC)c1	10µM*
O=C(c1cc2ccccc2o1)N1CCC2(COc3ncccc3S(=O)(=O)N2)C1 (stereo not given)	20.6%
